VACV Venus inh: vaccinia inhibition (Venus reporter); Vaccinia virus Venus reporter expression, fluorescence; Potency, µM (titrated, usually from 36.5 µM), inactives show at the highest dose activity change, negative = inhibition, hits mostly inhibitors; hit rate 0.46% among 330,000; AID 720580; calls by dose curve; tested in A549 cells; further: potency means the concentration at half of the fitted maximal effect; nearly all actives have a fitted effect of over 30% in size
FMDV antiviral: antivirals against foot and mouth disease virus | Potency, µM (highest dose often 57.9 µM), for the others: at the top dose activity change, negative = inhibition, hits mostly inhibitors | hit rate 1.2% among 410,000 | FMDV antiviral cell-based qHTS | AID 1159524; calls by dose curve; tested in HEK293T cells; further: read-out not given here; potency means the concentration at half of the fitted maximal effect; nearly all actives have a fitted effect of over 45% in size
Lassa entry inh: inhibitors of Lassa virus binding or cell entry. AID 540256. Potency, µM (highest dose often 37.9 µM), inactives show at the highest dose activity change, negative = inhibition, actives largely listed as inhibitors. hit rate 1.2% among 300,000. Lassa virus pseudotype entry inhibition, cell reporter; calls by dose curve; tested in HEK293 cells; further: potency means the concentration at half of the fitted maximal effect; nearly all actives have a fitted effect of over 50% in size
Marburg entry inh: inhibitors of Marburg virus binding or cell entry. Potency, µM (doses to about 37.8 µM), inactives show at the highest dose activity change, negative = inhibition, hits mostly inhibitors. hit rate 1.8% among 300,000. Marburg virus pseudotyped entry inhibition, cell reporter. AID 540276; calls by dose curve; tested in HEK293 cells; further: potency means the concentration at half of the fitted maximal effect
VACV mCherry inh: vaccinia inhibition (mCherry reporter). Vaccinia virus mCherry reporter infection, fluorescence. hit rate 0.63% among 310,000. Potency, µM (series often up to 36.5 µM), for inactives: top-dose activity change, negative = inhibition, usual class: inhibitors; calls by dose curve; tested in A549 cells; further: potency means the concentration at half of the fitted maximal effect; nearly all actives have a fitted effect of over 35% in size
HCMV inh: human cytomegalovirus inhibition; hit rate 4.5% among 410,000; HFF cells, HCMV-luciferase reporter, 72 h; hits give low values; activity change, negative = inhibition, % at 57.5 µM; in the data active means activity change below about -60%; inconclusive means no clear call, values can overlap the other calls; inactive means above about -39%
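Two compound doses tested in HFFs infected with HCMV-luciferase, MOI 1 PFU/cell, 72 h at 37C. Lysate luminescence read with OneGlo; data normalized against buffer-only and 10uM Salinomycin inhibitor controls.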
* = called active by the depositor; i = inactive; ? = inconclusive; nt = not tested or not shown; [ ] = dose if it differs, or a comment. Sampled rows, rich in hits. Any-hit rate of the full collection: about 6.5%. On the % scale 0 is the no-effect control and ±100 the full control effect.

SMILES	VACV Venus inh	FMDV antiviral	Lassa entry inh	Marburg entry inh	VACV mCherry inh	HCMV inh
CCOC(=O)c1c(NC(=O)CSc2cn(CCNC(=O)c3ccccc3OC)c3ccccc23)sc2c1CCC2	-13%	-20%	?	13µM*	-20%	-6
C/C(CCC(=O)OC[C@H]1O[C@H](C#Cc2ccccc2)C=C[C@@H]1Oc1ccc(C)cc1)=N\OC[C@@H](O)COCc1ccco1	nt	nt	nt	-10%[14.2 µM]	nt	nt
COCC(=O)Nc1cc(C(=O)N2CCCC(C(N)=O)C2)cc2nc(-c3ccccc3)n(C)c12 (stereo not given)	-6%	-6%	nt	nt	-14%	nt
CC(=O)N/C(=C/c1ccccc1)c1sc2ccccc2[n+]1CCCCI	58%	nt	nt	nt	18%	nt
COc1ccc(/C=C(\C#N)c2nc(-c3cc(Cl)ccc3OC)cs2)cc1	-9%	-25%	-19%[46.1 µM]	nt	-7%	3
Cc1cc(-c2ccccc2)n2ncc(-c3ccccc3)c2n1	-26%	-16%	?	3.7µM*	i	-60*
NC(C(=O)O)c1ccc(P(=O)(O)O)cc1 (stereo not given)	-9%	-14%	nt	nt	i	nt
Cn1cc(CN2CCCC(CO)(Cc3ccccc3)C2)c2ccccc21 (stereo not given)	3%	?	?	1µM*	-16%	?
COc1ccc(N(CCCN2C(=O)c3cccc4cccc(c34)C2=O)C(=O)c2cccs2)cc1	nt	-29%	0%	2%	nt	-21
Cc1cc(N2CCCC2)ccc1NC(=O)COc1cccc(C(F)(F)F)c1	nt	4%	nt	nt	nt	-70*
COc1cc(OC)cc(-c2nnc(NC(=O)c3ccc4c(c3)OCCO4)o2)c1	nt	-16%	nt	nt	nt	-61*
CCOCCCNC(=O)c1c(NC(=O)c2nc(SCC)ncc2Cl)sc2c1CCCC2	-6%	nt	nt	nt	4%	nt
CC(Oc1ccc(Cl)cc1Cl)C(=O)Nc1ccc(N2CCN(C)CC2)cc1 (stereo not given)	-11%	-14%	?	12µM*	-12%	15
CC(C)C(=O)N1CCN(c2ccccc2NC(=O)c2ccc(Br)o2)CC1	-14%	?	-18%[46.1 µM]	?	i	13
COc1ccccc1C(=O)NCc1nc2cccnc2n1Cc1ccc(F)cc1	-5%	-15%	-10%[46.1 µM]	nt	-5%	-20
CCN(CC)S(=O)(=O)c1ccc(N/N=C/c2cc(OC)ccc2O)nc1	?	-24%	?	?	2µM*	-103*
Cc1ccccc1C(=O)N1CCN(c2ccc(NC(=O)c3cccc(OC(C)C)c3)cc2)CC1	-6%	16µM*	-2%	11%	-17%	-3
CC(=O)OC[C@H]1O[C@H](C/C=N/OCC[C@@H]2C=C[C@H](OC(C)=O)[C@@H](COC(C)=O)O2)C=C[C@@H]1OC(C)=O	nt	nt	nt	10%[14.2 µM]	nt	nt
CCCCc1c(C)nc(Nc2ccc(OC)cc2)[nH]c1=O	-6%	-4%	7%	?	-23%	-34
CC1CCN(S(=O)(=O)c2cccc(C(=O)NCC3CCCO3)c2)CC1 (stereo not given)	-14%	2%	6.3µM*	29%[46.1 µM]	-15%	-27
Cc1ccc(C)n1-c1ccc(-c2ccnc(N)n2)cc1	-13%	?	?	?	-26%	-66*
CCOc1ccccc1NC(=O)c1nc(S(=O)(=O)Cc2ccccc2F)ncc1Cl	-8%	nt	nt	nt	21%	nt
O=C(Cn1nc(Cc2ccncc2)c2ccccc2c1=O)Nc1cccc(C(F)(F)F)c1	-13%	-27%	-1%[46.1 µM]	?	-22%	-38
CCOC(=O)c1cnc2ccc(C(=O)OC)cc2c1Nc1ccccc1CC	-1%	-28%	17%[46.1 µM]	?	2%	-24
COc1ccc(NC(=O)CCCSc2ccccc2)cc1S(N)(=O)=O	-1%	27%	-15%	1%[46.1 µM]	i	?
SMILES	VACV Venus inh	FMDV antiviral	Lassa entry inh	Marburg entry inh	VACV mCherry inh	HCMV inh
Cc1cc2c(c(=O)o1)[C@H](Cc1ccccc1)C(C#N)=C(N)O2	nt	nt	nt	19%[46.1 µM]	nt	nt
COc1cccc([C@@H]2Oc3ccc(Br)cc3C(=O)[C@H]2OC(=O)N[C@H]2CCCc3ccccc32)c1	nt	nt	nt	-11%[14.2 µM]	nt	nt
Cc1ccccc1C(=O)NC(C)c1nnc2n1CCN(Cc1ccccc1F)CC2 (stereo not given)	0%	-11%	nt	nt	i	nt
C/C(=N/NC(=O)c1cccs1)c1ccc(NC(=O)COc2ccc(Cl)cc2Cl)cc1	-13%	4%	13µM*	?	i	-33
S=C(NC1CCCC1)N1CCN(c2ccccn2)CC1	-15%	0%	6%	23%	-12%	-62*
O=C1/C(=C/c2ccc(Cl)cc2)SC(=S)N1CCC(=O)N1CCCCC1CCO (stereo not given)	nt	-19%	nt	nt	nt	-86*
Cc1ccnc2c1ccc1cccnc12	?	-8%	?	?	4.5µM*	-98*
CCOc1ccc(-n2c(SCC(=O)Nc3ccc(CC)cc3)nc3c(oc4ccccc43)c2=O)cc1	-15%	-8%	2%[46.1 µM]	-5%[46.1 µM]	-12%	18
C[C@H]1[C@@H](NS(=O)(=O)c2ccc(C(F)(F)F)cc2)CC[C@@]23CCCN2C(=O)CCC[C@@H]13	nt	nt	nt	nt	nt	-25
OC[C@@H]1CN(Cc2ccc(-c3ccccc3)cc2)C[C@H](n2cnc3c(NCc4ccco4)ncnc32)O1	-23%	32µM*	nt	nt	13%	-90*
O=C(C1CCN(Cc2cccs2)CC1)N1CCN(Cc2ccc3c(c2)OCO3)CC1	-10%	-21%	0%	?	-3%	-104*
Cn1cc(Br)cc1-c1ncc(Cc2c[nH]c(N)[n+]2C)o1	nt	nt	nt	nt	nt	-20
CC(C)(C)C(=O)Nc1nnc([C@H]2C[C@H](O)[C@@H](CO)O2)s1	-4%	-9%	nt	nt	i	0
COc1ccccc1-c1cc2nc(-c3ccccc3)cc(N3CCN(C(=O)c4ccco4)CC3)n2n1	?	4.5µM*	nt	nt	?	-100*
COc1ccc(-c2noc(N3CCC(C(=O)N4CCN(c5cccc(C)c5C)CC4)CC3)n2)cc1	-22%[7.34 µM]	-30%	13%[46.1 µM]	nt	-12%[7.34 µM]	-29

High-throughput results as filed in PubChem BioAssay.
